Most compounds without a hit are left out; they make up all but 16% or so of the library.
DT40 TDP1 no CPT – qHTS for Inhibitors of human tyrosyl-DNA phosphodiesterase 1 (TDP1): qHTS in cells in absence of CPT; hit rate 15% among 420,000; Potency, µM (series often up to 46.2 µM), inactives show top-dose activity change, negative = growth inhibition, actives largely listed as inhibitors; AID 686978, 2013; DT40 Tdp1-/- hTDP1 cells, no CPT, ATP luminescence, 48 h; further: potency means the concentration at half of the fitted maximal effect; on the % scale 0 is the no-effect control and ±100 the full control effect; nearly all actives have a fitted effect of over 55% in size
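DT40 Tdp1-/-;hTDP1 cells, no CPT (DMSO vehicle only), 400 cells/well; compounds pin-transferred; ≥48 hr, 37 °C; CellTiter-Glo 30 min RT dark, luminescence read.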
uPA surface inh – qHTS for Inhibitors of Cell Surface uPA Generation; hit rate 0.31% among 330,000; Potency, µM (top dose mostly 38.3 µM), inactives show at the highest dose activity change, negative = inhibition, most hits filed as inhibitors; cell surface uPA generation assay, qHTS; active means well fitted inhibition curve with a large enough effect; inconclusive means small, poorly fitted or top-dose-only effect; inactive means no such curve, though single readings can be large or run the other way; tested in mouse RAW 264.7 cells; further: potency means the concentration at half of the fitted maximal effect; on the % scale 0 is the no-effect control and ±100 the full control effect; nearly all actives have a fitted effect of over 55% in size
TDP1 block – qHTS Assay for Inhibitors of Tyrosyl-DNA Phosphodiesterase (TDP1); Tyrosyl-DNA phosphodiesterase 1 (Homo sapiens), Q9NUW8; recombinant TDP1, AlphaScreen DNA substrate cleavage; Potency, µM (highest dose often 130 µM), for the others: top-dose activity change, negative = inhibition, most hits filed as inhibitors; hit rate 0.28% among 350,000; AID 485290, 2010; further: potency means the concentration at half of the fitted maximal effect; on the % scale 0 is the no-effect control and ±100 the full control effect; nearly all actives have a fitted effect of over 40% in size
Target sequence (Q9NUW8 whole entry, looked up): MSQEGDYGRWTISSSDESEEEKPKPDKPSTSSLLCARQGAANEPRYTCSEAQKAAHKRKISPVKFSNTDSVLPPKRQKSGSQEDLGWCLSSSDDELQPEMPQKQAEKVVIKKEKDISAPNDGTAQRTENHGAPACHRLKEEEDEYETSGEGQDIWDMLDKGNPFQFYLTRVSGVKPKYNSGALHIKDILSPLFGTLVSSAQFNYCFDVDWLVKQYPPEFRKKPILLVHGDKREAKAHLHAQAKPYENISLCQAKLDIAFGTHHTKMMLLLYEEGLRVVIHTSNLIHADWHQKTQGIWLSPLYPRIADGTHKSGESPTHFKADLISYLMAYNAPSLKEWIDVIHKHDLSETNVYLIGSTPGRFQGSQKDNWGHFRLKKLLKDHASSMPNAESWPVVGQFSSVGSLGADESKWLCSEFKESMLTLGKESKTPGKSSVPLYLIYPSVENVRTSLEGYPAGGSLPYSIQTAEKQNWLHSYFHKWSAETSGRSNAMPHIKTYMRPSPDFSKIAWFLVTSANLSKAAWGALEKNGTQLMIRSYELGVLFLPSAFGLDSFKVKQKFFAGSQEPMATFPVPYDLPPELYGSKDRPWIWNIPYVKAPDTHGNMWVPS
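Here, a 5' biotin and 3' phosphotyrosine-FITC DNA oligonucleotide reports Tdp1 activity: intact substrate bridges AlphaScreen beads, while cleavage leaves a 3' phosphate and drops signal. All incubations at room temperature.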
DT40 TDP1 CPT – qHTS for Inhibitors of human tyrosyl-DNA phosphodiesterase 1 (TDP1): qHTS in cells in presence of CPT; chicken DT40 Tdp1-/-;hTDP1 cells + 20 nM CPT, ATP luminescence, 48 h; Potency, µM (doses to about 46.2 µM), for inactives: at the highest dose activity change, negative = growth inhibition, usual class: inhibitors; hit rate 12% among 420,000; further: potency means the concentration at half of the fitted maximal effect; on the % scale 0 is the no-effect control and ±100 the full control effect; nearly all actives have a fitted effect of over 55% in size
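Chicken DT40 Tdp1-/- cells complemented with human TDP1, 400 cells/well, exposed to compounds plus 20 nM camptothecin for at least 48 h at 37 C; viability read as ATP content by CellTiter-Glo luminescence.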
miR-21 reporter – qHTS Assay for Modulators of miRNAs and/orActivators of miR-21; HeLa miR-21 FLuc reporter, luciferase, 48 h; Potency, µM (top dose mostly 38.3 µM), for inactives: at the top dose activity change, positive = activation, hits mostly activators; 340,000 tested, under 10 active; AID 2288, 2010;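 further: % of control where 0% means no effect; miR-21 action dims this reporter so a rising signal means less miR-21 action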
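Luminescence from a firefly luciferase reporter carrying a miR-21 binding site downstream, stably expressed under a CMV promoter in HeLa cells that make miR-21 endogenously, reports miRNA modulation after 48 h compound exposure up to approximately 40uM final.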
* = called active by the depositor; [ ] = remark or other dose. Unless noted, the call rests on the fitted dose curve; in most records, active means well fitted curve in the direction sought with a large enough effect; inconclusive means small, poorly fitted or top-dose-only effect, or another doubt; inactive means no such curve, though single readings can be large; an effect the other way counts as inactive or inconclusive.

Results for Cc1c(OC(C)C(=O)NCc2ccncc2)ccc2c3c(c(=O)oc12)CCCC3 (stereo not drawn) ?
DT40 TDP1 no CPT: inconclusive; uPA surface inh: 2%; TDP1 block: 8%; DT40 TDP1 CPT: 21µM*; miR-21 reporter: 0%

What do the screens show for `O=C(Nc1nnc(S(=O)(=O)N2CCN(c3ccc(F)cc3)CC2)s1)c1ccco1`?
DT40 TDP1 no CPT: inconclusive; uPA surface inh: 3%; TDP1 block: 4%; DT40 TDP1 CPT: 16µM*; miR-21 reporter: -16%

What do the screens show for `COCCN(Cc1cc2cc(C)ccc2nc1Cl)C(=O)Nc1ccccc1OC`?
DT40 TDP1 no CPT: 16µM*; uPA surface inh: -1%; TDP1 block: 0%; DT40 TDP1 CPT: 16µM*; miR-21 reporter: 1%

Results for CN(C)c1nc(OCC(=O)NC(C)(C)C)nc(N(C)C)n1 ?
DT40 TDP1 no CPT: 16%; uPA surface inh: 3%; TDP1 block: 0%; DT40 TDP1 CPT: 4%; miR-21 reporter: -9%

What do the screens show for `Cc1ccc(-c2nn(-c3ccccc3)cc2C(=O)Nc2cccc(S(=O)(=O)NC3=NCCC3)c2)cc1`?
DT40 TDP1 no CPT: 0.21µM*; DT40 TDP1 CPT: 3%

What do the screens show for `Cc1ccc(Cl)cc1N1CCN(C(=O)CCCCCn2c(=O)[nH]c3ccccc3c2=O)CC1`?
DT40 TDP1 no CPT: 0.65µM*; TDP1 block: 3%; DT40 TDP1 CPT: 0.73µM*; miR-21 reporter: 27%

What do the screens show for `CCOC(=O)C(=CNc1ccc(NC2=NCC(C)S2)cc1)C(=O)OCC` (stereo not drawn)?
DT40 TDP1 no CPT: 6.5µM*; uPA surface inh: -3%; TDP1 block: 8%; DT40 TDP1 CPT: 9.2µM*; miR-21 reporter: 30%

What do the screens show for `CCCCn1c2ccc(F)cc2c2nnc(NN)nc21`?
DT40 TDP1 no CPT: inconclusive; uPA surface inh: -11%; TDP1 block: 2%; DT40 TDP1 CPT: 18µM*; miR-21 reporter: -10%

What do the screens show for `Cc1cc(=O)oc2c3c(ccc12)OCN(Cc1ccc(Cl)cc1)C3`?
DT40 TDP1 no CPT: inconclusive; TDP1 block: -1%; DT40 TDP1 CPT: inconclusive; miR-21 reporter: -9%

How did Oc1ccc(Cl)c2cccnc12 do in these assays?
DT40 TDP1 no CPT: 1.8µM*; uPA surface inh: -8%; TDP1 block: 11%; DT40 TDP1 CPT: 1.8µM*

Results for CN(Cc1cnc2nc(N)nc(N)c2n1)c1ccc(C(=O)NC(CCC(=O)O)C(=O)O)cc1C(F)(F)F (stereo not drawn) ?
DT40 TDP1 no CPT: 0.18µM*; uPA surface inh: -10%; DT40 TDP1 CPT: 0.029µM*

What do the screens show for `COc1ccc(C2CC(O)(c3ccccc3)Oc3cc(OC)ccc32)cc1` (stereo not drawn)?
DT40 TDP1 no CPT: inconclusive; uPA surface inh: inconclusive; TDP1 block: 14%; DT40 TDP1 CPT: inconclusive; miR-21 reporter: 20%

How did O=C(NC1CCN(Cc2ccccc2)CC1)c1cc(S(=O)(=O)Nc2ccc(F)cc2)ccc1Cl do in these assays?
DT40 TDP1 no CPT: 15µM*; uPA surface inh: 3%; TDP1 block: 0%; DT40 TDP1 CPT: 23µM*

Results for COc1cccc(-c2cnc3c(NC=O)cc(-c4ccc(N(C)C)cc4)cn23)c1 ?
DT40 TDP1 no CPT: 8.2µM*; DT40 TDP1 CPT: 15µM*

Results for CCN(CC)S(=O)(=O)c1ccc(NC(=O)Nc2cccc(C(F)(F)F)c2)cc1 ?
DT40 TDP1 no CPT: 2.6µM*; uPA surface inh: -14%; TDP1 block: 4%; DT40 TDP1 CPT: 2.6µM*; miR-21 reporter: inconclusive

What do the screens show for `Cc1cc(Br)ccc1NC(=O)C1CCCN(S(=O)(=O)c2cccc3nonc23)C1` (stereo not drawn)?
DT40 TDP1 no CPT: -40%; TDP1 block: 2%[12.3 µM]; DT40 TDP1 CPT: inconclusive; miR-21 reporter: 2%

What do the screens show for `Cc1cc(C)nc(CCNC(=O)c2cc(COc3c(F)cccc3F)on2)n1`?
DT40 TDP1 no CPT: -4%; uPA surface inh: -2%; TDP1 block: 3%; DT40 TDP1 CPT: 0%; miR-21 reporter: -1%

What do the screens show for `CNc1cc(C(F)(F)F)nc(-c2ccccn2)n1`?
DT40 TDP1 no CPT: inconclusive; uPA surface inh: 3%; TDP1 block: 3%; DT40 TDP1 CPT: inconclusive; miR-21 reporter: 1%

How did CCCC(=O)Nc1c(-c2cccs2)c(=O)c2ccccc2n1C do in these assays?
DT40 TDP1 no CPT: 0%; TDP1 block: 1%; DT40 TDP1 CPT: -7%; miR-21 reporter: 1%

How did CC(C)CC(N)c1csc(NC(=O)Nc2ccccc2Cc2ccccc2)n1 (stereo not drawn) do in these assays?
DT40 TDP1 no CPT: 12µM*; DT40 TDP1 CPT: 12µM*

What do the screens show for `CCOC(=O)C1CCCN(S(=O)(=O)c2ccc(S(=O)(=O)N3CCCC3)cc2)C1` (stereo not drawn)?
DT40 TDP1 no CPT: 3.7µM*; uPA surface inh: 3%; TDP1 block: 2%; DT40 TDP1 CPT: 4.6µM*

Results for CC(C)(C)S(=O)(=O)N1Cc2cc(CO)cc(CCO)c2[C@@H]1CCO ?
DT40 TDP1 no CPT: -2%; uPA surface inh: 5%; DT40 TDP1 CPT: 7%

What do the screens show for `COc1ccc(CCNC(=O)COc2ccc(N(C)S(=O)(=O)c3ccc(Cl)cc3)cc2)cc1`?
DT40 TDP1 no CPT: inconclusive; uPA surface inh: -2%; TDP1 block: 3%; DT40 TDP1 CPT: 23µM*; miR-21 reporter: 3%

What do the screens show for `CCCCNC(=O)c1onc(CSc2ccc(F)c(F)c2)c1C(=O)NCCCC`?
DT40 TDP1 no CPT: inconclusive; uPA surface inh: 12%; DT40 TDP1 CPT: 16µM*

Results for COc1ccc(-n2ccn(CC(=O)Nc3ccc(C)cc3C)c(=O)c2=O)cc1 ?
DT40 TDP1 no CPT: 4%; TDP1 block: 1%; DT40 TDP1 CPT: 15%; miR-21 reporter: 5%

What do the screens show for `COc1ccc(N(CC(=O)N/N=C/c2ccc(OC)cc2OC)S(=O)(=O)c2ccccc2)cc1`?
DT40 TDP1 no CPT: -21%; uPA surface inh: 6%; DT40 TDP1 CPT: -4%; miR-21 reporter: 1%

Results for O=C(O)CSc1cn(Cc2ccccc2)c2ccccc12 ?
DT40 TDP1 no CPT: -1%; uPA surface inh: -6%; DT40 TDP1 CPT: 1%; miR-21 reporter: 3%

What do the screens show for `Nc1nc(-c2ccccn2)nc(N)c1Cc1ccccc1F`?
DT40 TDP1 no CPT: 4.6µM*; uPA surface inh: -15%; TDP1 block: 12%; DT40 TDP1 CPT: 5.8µM*; miR-21 reporter: 23%

Results for CC(C)N(Cc1nc(-c2ccccc2)no1)S(=O)(=O)c1ccccc1 ?
DT40 TDP1 no CPT: inconclusive; uPA surface inh: -26%; TDP1 block: -9%; DT40 TDP1 CPT: inconclusive; miR-21 reporter: 14%

How did Cc1cccn2c(=O)c3cc(C(=O)NC4CCCC4)c(=N)n(CCc4ccccc4)c3nc12 do in these assays?
DT40 TDP1 no CPT: 3.7µM*; uPA surface inh: -2%; DT40 TDP1 CPT: 2.9µM*; miR-21 reporter: -2%

Source: PubChem BioAssay (National Center for Advancing Translational Sciences (NCATS))
